Several values for one entry are separate records, joined by “and”; a condition that tells them apart may be missing. Equal entries are not always repeated. Results filed as inconclusive are left out. More than one record can exist for a structure, and the calls need not agree. Activity calls are given as the source filed them. Unless noted, the call rests on the fitted dose curve. Where only a bound is given, the exact number is not on record here.

Sequence of Cytochrome P450 1A2 (Homo sapiens) (P05177 whole entry, looked up): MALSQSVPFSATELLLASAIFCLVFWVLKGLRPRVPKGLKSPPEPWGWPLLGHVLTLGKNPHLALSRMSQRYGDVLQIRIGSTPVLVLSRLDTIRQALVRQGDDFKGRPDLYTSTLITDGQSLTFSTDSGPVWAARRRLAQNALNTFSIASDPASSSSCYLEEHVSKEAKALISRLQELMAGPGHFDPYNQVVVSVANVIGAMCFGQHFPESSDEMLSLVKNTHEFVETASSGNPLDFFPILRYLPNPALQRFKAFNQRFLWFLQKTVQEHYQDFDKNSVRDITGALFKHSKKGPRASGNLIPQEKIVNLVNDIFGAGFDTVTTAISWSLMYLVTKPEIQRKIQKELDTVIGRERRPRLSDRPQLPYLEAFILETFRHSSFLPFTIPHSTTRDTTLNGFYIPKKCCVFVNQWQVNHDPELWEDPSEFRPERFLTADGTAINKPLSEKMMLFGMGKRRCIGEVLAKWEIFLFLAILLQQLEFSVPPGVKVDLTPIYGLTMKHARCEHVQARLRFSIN

Tested on in the first experiment: not listed separately
Nature of the experiment: AP1 Signaling Pathway (AID 357; active means well fitted curve in either direction with a large enough effect, not every such curve was filed as active;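 further: ME-180 reporter cells stimulated with EGF at its EC50 level; on the % scale 0 is the no-effect control and ±100 the full control effect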). Conditions: ME-180 (cervical carcinoma) AP-1-bla reporter, EGF-induced, beta-lactamase ratio, 5 h; at 38 µM (top of the series). In a few lines:
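Titration-series screen for positive or negative modulators of EC50 EGF-induced signaling in ME-180 cells carrying an AP-1-driven beta-lactamase reporter. After 5 hours at 37 degrees Celsius, CCF4 460nm/530nm emission ratio gave %Activity; AC50 values derived.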
Regarding `O=NN(CCCl)C(=O)NCCCl`, the activity change, negative = inhibition is 3.21% (inactive).
Same read-out and setting: then `Nc1nc2c(ncn2COCCO)c(=O)[nH]1`, with 1.53% (inactive).
Still for that read-out and setting: the figure for `Cc1[nH]c(=O)c(C#N)cc1-c1ccncc1` is -0.284% (inactive); for `O=c1n(CCCN2CCN(c3cccc(Cl)c3)CC2)nc2ccccn12` it is -2.63% (inactive).
Same read-out and setting: the figure for `CN1CCN(CCCN2c3ccccc3Sc3ccc(C(F)(F)F)cc32)CC1` is 29.9% (inactive); for `CCCC(CCC)C(=O)O` it is 10.8% (inactive); for `O=C1CCc2cc(OCCCCc3nnnn3C3CCCCC3)ccc2N1` it is -14.1% (inactive).
In the case of `NNCCc1ccccc1`, the activity change, negative = inhibition is 26% (inactive).
With `N=c1nc(N2CCCCC2)cc(N)n1O`, the activity change, negative = inhibition was 2.17% (inactive).
On the same count and under the same terms, the figure for `CCCCNc1cc(C(=O)O)cc(S(N)(=O)=O)c1Oc1ccccc1` is -1.83% (inactive); for `C1COC(NC(C2CC2)C2CC2)=N1` it is -23.4% (inactive).
On to `NS(=O)(=O)c1cc2c(cc1Cl)NC=NS2(=O)=O`, for which the activity change, negative = inhibition is -2.75% (inactive).
On the same count and under the same terms, the figure for `Nc1nc2ccc(OC(F)(F)F)cc2s1` is -15% (inactive); for `Cc1ccc(N(CC2=NCCN2)c2cccc(O)c2)cc1` it is 18% (inactive); for `CC(=O)Oc1ccccc1C(=O)O` it is 8.53% (inactive).
The same measure, in the same setting: the figure for `NCCc1ccc(O)c(O)c1` is 2.68% (inactive).
On the same count and under the same terms, then `Nc1ccc(S(=O)(=O)Nc2ccnn2-c2ccccc2)cc1`, with 4.55% (inactive).
As to `Cn1cnc([N+](=O)[O-])c1Sc1ncnc2nc[nH]c12`, the activity change, negative = inhibition was 8.24% (inactive).
Consider `NC(N)=NC(=O)c1nc(Cl)c(N)nc1N`, for which the activity change, negative = inhibition is -2.62% (inactive).
On the same count and under the same terms, then `Clc1cccc(Cl)c1NC1=NCCN1`, with 4.79% (inactive); and `Cc1cnc(NC(=O)C2=C(O)c3ccccc3S(=O)(=O)N2C)s1`, with 1.25% (inactive).
The same measure, in the same setting: the figure for `O=c1[nH]cnc2[nH]ncc12` is 2.34% (inactive); for `Cc1oncc1C(=O)Nc1ccc(C(F)(F)F)cc1` it is -1.93% (inactive); for `N[C@@H]1CONC1=O` it is 6.67% (inactive) and -0.268% (inactive) and -2.74% (inactive).
Still for that read-out and setting: then `NC[C@H](O)c1ccc(O)c(O)c1`, with -15.3% (inactive) and -4.21% (inactive); and `CCOC(=O)C1=C[C@@]2(CC)CCCN3CCc4c(n1c1ccccc41)[C@H]32`, with 94.5% [activator] (active); and `NC(=O)c1cnccn1`, with 5.47% (inactive).
Regarding `CNC[C@H](O)c1cccc(O)c1`, the activity change, negative = inhibition was -17.9% (inactive).
On to `Cc1cn[nH]c1`, for which the activity change, negative = inhibition is 13.5% (inactive).

A further experiment has as its target Cytochrome P450 1A2 (Homo sapiens) (UniProt P05177). The experiment in a line: p450-cyp1a2 (AID 410). Further: potency means the concentration at half of the fitted maximal effect.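 On activity change, negative = inhibition: -100% = full effect of reference inhibitor.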 The note with it: recombinant CYP1A2, luciferin-ME demethylation, luminescence; series mostly up to 57 µM. A digest of the protocol: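 20nM CYP1A2, 100uM Luciferin-ME (=Km), 100mM KPO4; cpd 10 min RT; +NADPH regen, 60 min RT; stop/detect 20 min; luminescence. Normalized to furafylline 57 uM = full inhibition.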
In the case of `Nc1nc2c(ncn2COCCO)c(=O)[nH]1`, the Potency entry is “inactive”.
Turning to `CC(C)(Sc1ccc(CCN(CCCCC2CCCCC2)C(=O)NC2CCCCC2)cc1)C(=O)O`, the Potency result is “inactive”.
Same read-out and setting: the entry for `O=c1n(CCCN2CCN(c3cccc(Cl)c3)CC2)nc2ccccn12` is “inactive”; for `Cc1ccc2c(c1)C(=O)[C@@]1(O)CCN(c3ccccc3)C1=N2` it is 3.98 µM (active).
On the same count and under the same terms, then `CCCC(CCC)C(=O)O`, with “inactive”; and `O=C1CCc2cc(OCCCCc3nnnn3C3CCCCC3)ccc2N1`, with “inactive”.
On the same count and under the same terms, the figure for `Cc1cc2c(C(C)C)c(O)c(O)c(C=O)c2c(O)c1-c1c(C)cc2c(C(C)C)c(O)c(O)c(C=O)c2c1O` is 15.8 µM (active).
`NNCCc1ccccc1`: the Potency was 3.16 µM (active) and 1 µM (active).
`N=c1nc(N2CCCCC2)cc(N)n1O`: the Potency entry is “inactive”.
Consider `C1COC(NC(C2CC2)C2CC2)=N1`, for which the Potency entry is “inactive”.
In the case of `CCN(c1ccccc1)c1cc(NC)[n+](C)c(C)n1`, the Potency was 31.6 µM (active).
On the same count and under the same terms, the entry for `Cc1ccc(N(CC2=NCCN2)c2cccc(O)c2)cc1` is “inactive”.
In the case of `CC(=O)Oc1ccccc1C(=O)O`, the Potency result was “inactive”.
Take `Nc1ccc(S(=O)(=O)Nc2ccnn2-c2ccccc2)cc1`: the Potency entry was “inactive”.
Same read-out and setting: then `NC(N)=NC(=O)c1nc(Cl)c(N)nc1N`, with 12.6 µM (active) and 6.31 µM (active); and `Clc1cccc(Cl)c1NC1=NCCN1`, with “inactive”.
On the same count and under the same terms, then `O=c1[nH]cnc2[nH]ncc12`, with “inactive”.
Regarding `Cc1oncc1C(=O)Nc1ccc(C(F)(F)F)cc1`, the Potency is 631 nM (active) and 63.1 nM (active).
With `N[C@@H]1CONC1=O`, the Potency result was “inactive”.
In the case of `CC(C)C[C@H](NC(=O)[C@@H](O)[C@H](N)Cc1ccccc1)C(=O)O`, the Potency result was “inactive”.
Take `CCOC(=O)C1=C[C@@]2(CC)CCCN3CCc4c(n1c1ccccc41)[C@H]32`: the Potency result is “inactive and 39.8 µM (active)”.
The same measure, in the same setting: the entry for `NC(=O)c1cnccn1` is “inactive”.

Tested on in another experiment: not listed separately
The experiment in a line: Cell Viability - BJ (AID 421).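 Further: potency means the concentration at half of the fitted maximal effect; cells exposed to compound for 40 hours at 37 °C before readout.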 Conditions: BJ fibroblast viability, qHTS. A digest of the protocol: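 Normal human BJ foreskin fibroblasts, 1500/well in complete medium, treated 40 hr at 37 °C. Cellular ATP by CellTiter-Glo luminescence; normalized to DMSO and 100 uM tamoxifen, AC50 from Hill fit.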
Regarding `CCCC(CCC)C(=O)O`, the Potency is > 92 µM (inactive).
Still for that read-out and setting: the figure for `NS(=O)(=O)c1cc2c(cc1Cl)NC=NS2(=O)=O` is > 92 µM (inactive); for `CC(=O)Oc1ccccc1C(=O)O` it is > 92 µM (inactive).
Same read-out and setting: the figure for `Cn1cnc([N+](=O)[O-])c1Sc1ncnc2nc[nH]c12` is > 92 µM (inactive); for `NC(N)=NC(=O)c1nc(Cl)c(N)nc1N` it is > 92 µM (inactive).
In the case of `O=c1[nH]cnc2[nH]ncc12`, the Potency was > 92 µM (inactive).
Take `NC(=O)c1cnccn1`: the Potency is > 92 µM (inactive).

Tested on in a further experiment: not listed separately
Nature of the experiment: Cell Viability - Jurkat (AID 426;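 active means dose-dependent loss of cell ATP signal giving a full or clear fitted curve, ranked by lower potency value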;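 further: potency means the concentration at half of the fitted maximal effect; cells exposed to compound for 40 hours at 37 °C before ATP read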). Conditions: qHTS. In a few lines: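 Luminescent ATP read-out (CellTiter-Glo, 20 min at room temperature) after 40 hr compound exposure at 37 °C of Jurkat E6-1 cells, 5000/well. Decreased ATP taken as cytotoxicity; AC50 from standard Hill equation.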
Turning to `CCCC(CCC)C(=O)O`, the Potency was > 92 µM (inactive).
Still for that read-out and setting: the figure for `NS(=O)(=O)c1cc2c(cc1Cl)NC=NS2(=O)=O` is > 92 µM (inactive); for `CC(=O)Oc1ccccc1C(=O)O` it is > 92 µM (inactive).
For `Cn1cnc([N+](=O)[O-])c1Sc1ncnc2nc[nH]c12`, the Potency was 0.384 µM (active).
On to `NC(N)=NC(=O)c1nc(Cl)c(N)nc1N`, for which the Potency was > 92 µM (inactive).
On the same count and under the same terms, the figure for `O=c1[nH]cnc2[nH]ncc12` is > 92 µM (inactive); for `NC(=O)c1cnccn1` it is > 92 µM (inactive).
